About 2,000 (36%) of roughly 5,500 compounds were called active. Not shown: some 18% with an inconclusive outcome. No stated cut-off is given here; in the data, active means normalized growth mostly below about 0.91 (no sharp cut-off); inconclusive means no clear call, values can overlap the other calls; inactive means mostly above about 0.92. The list shows a part of the results.
Assay: chemical genetic growth profiling, strain panel (AID 1159580);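 further: tested at 20 µM; growth read once vehicle control cultures reached saturation at 30 °C; 1 = growth at the plate median or of vehicle wells; lower values mean less growth of the strain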
Conditions: S. cerevisiae deletion strains, growth OD

Measured: normalized growth

COc1cc([C@@H]2c3cc4c(cc3[C@@H](O)C3COC(=O)C32)OCO4)cc(OC)c1O (stereo not given in full)
inactive: locus YAL021C, strain ccr4, active compounds read low 0.971 | locus YAL026C, strain drs2, active compounds read low 0.982 | locus YAL030W, strain snc1, active compounds read low 0.986 | locus YBL061C, strain skt5, active compounds read low 0.988 | locus YBR009C, strain hhf1, active compounds read low 0.988 | locus YBR023C, strain chs3, active compounds read low 1 | locus YBR171W, strain sec66, active compounds read low 0.996 | locus YBR231C, strain swc5, active compounds read low 1 | locus YBR279W, strain paf1, active compounds read low 0.997 | locus YCL011C, strain gbp2, active compounds read low 0.988 | locus YCL016C, strain dcc1, active compounds read low 0.981 | locus YCL061C, strain MRC1, active compounds read low 0.978 | locus YCL069W, strain vba3, active compounds read low 0.985 | locus YCR088W, strain abp1, active compounds read low 0.988 | locus YDL005C, strain med2, active compounds read low 0.979 | locus YDL040C, strain nat1, active compounds read low 0.981 | locus YDR001C, strain nth1, active compounds read low 0.977 | locus YDR069C, strain doa4, active compounds read low 0.988 | locus YDR137W, strain rgp1, active compounds read low 1 | locus YDR159W, strain sac3, active compounds read low 0.994 | locus YDR195W, strain ref2 0.944 | locus YDR297W, strain sur2, active compounds read low 0.989 | locus YDR334W, strain swr1, active compounds read low 0.977 | locus YDR335W, strain msn5, active compounds read low 0.985 | locus YDR392W, strain spt3, active compounds read low 1.01 | locus YEL003W, strain gim4, active compounds read low 0.997 | locus YEL037C, strain rad23, active compounds read low 0.981 | locus YEL061C, strain CIN8 (second series), active compounds read low 0.991 | locus YER015W, strain faa2, active compounds read low 0.993 | locus YER016W, strain bim1, active compounds read low 0.987 | locus YER111C, strain swi4, active compounds read low 0.981 | locus YER155C, strain BEM2 (second series), active compounds read low 1.01 | locus YFR010W, strain ubp6, active compounds read low 0.973 | locus YGL167C, strain pmr1, active compounds read low 0.975 | locus YGL173C, strain kem1, active compounds read low 0.992 | locus YGL227W, strain vid30, active compounds read low 0.995 | locus YGL240W, strain doc1, active compounds read low 1.01 | locus YGL253W, strain hxk2, active compounds read low 0.934 | locus YHR013C, strain ard1, active compounds read low 0.964 | locus YHR027C, strain rpn1, active compounds read low 0.986 | locus YHR030C, strain SLT2, active compounds read low 1.03 | locus YHR079C, strain IRE1, active compounds read low 1.04 | locus YHR142W, strain chs7, active compounds read low 0.971 | locus YJL092W, strain hpr5, active compounds read low 0.977 | locus YJL095W, strain BCK1 (second series), active compounds read low 0.981 | locus YJL095W, strain BCK1, active compounds read low 1.02 | locus YJL115W, strain asf1, active compounds read low 0.966 | locus YJL129C, strain trk1, active compounds read low 0.977 | locus YJL154C, strain vps35, active compounds read low 0.985 | locus YJL164C, strain tpk1, active compounds read low 0.967 | locus YJL166W, strain qcr8, active compounds read low 0.997 | locus YJL187C, strain SWE1, active compounds read low 1 | locus YJR066W, strain TOR1, active compounds read low 0.993 | locus YKL160W, strain elf1, active compounds read low 0.973 | locus YKR026C, strain gcn3, active compounds read low 0.991 | locus YKR091W, strain srl3, active compounds read low 0.978 | locus YLL001W, strain dnm1, active compounds read low 0.953 | locus YLL026W, active compounds read low 0.987 | locus YLL041C, strain sdh2, active compounds read low 0.979 | locus YLR027C, strain aat2, active compounds read low 0.991 | locus YLR113W, strain HOG1, active compounds read low 1.03 | locus YLR221C, strain rsa3, active compounds read low 1.02 | locus YLR258W, strain gsy2, active compounds read low 0.985 | locus YLR262C, strain YPT6 (second series), active compounds read low 1.05 | locus YLR320W, strain mms22, active compounds read low 1.02 | locus YLR342W, strain FKS1, active compounds read low 0.986 | locus YLR357W, strain rsc2, active compounds read low 0.966 | locus YLR370C, strain arc18, active compounds read low 0.983 | locus YLR384C, strain iki3, active compounds read low 0.982 | locus YML120C, strain ndi1, active compounds read low 0.985 | locus YMR058W, strain fet3, active compounds read low 0.979 | locus YMR125W, strain sto1, active compounds read low 0.979 | locus YMR129W, active compounds read low 0.997 | locus YMR205C, strain PFK2, active compounds read low 0.965 | locus YMR231W, strain pep5, active compounds read low 0.977 | locus YNL071W, strain lat1, active compounds read low 0.991 | locus YNL183C, strain NPR1, active compounds read low 0.997 | locus YNL209W, strain ssb2, active compounds read low 0.993 | locus YNL248C, strain rpa49, active compounds read low 0.959 | locus YNL322C, strain KRE1 (second series), active compounds read low 0.991 | locus YNR049C, strain mso1, active compounds read low 0.986 | locus YOR001W, strain rrp6, active compounds read low 0.979 | locus YOR070C, strain gyp1, active compounds read low 0.983 | locus YOR080W, strain dia2, active compounds read low 1 | locus YOR083W, strain WHI5, active compounds read low 0.982 | locus YOR106W, strain vam3, active compounds read low 0.958 | locus YOR231W, strain MKK1, active compounds read low 1.03 | locus YOR265W, strain rbl2, active compounds read low 0.987 | locus YOR270C, strain vph1, active compounds read low 0.94 | locus YOR290C, strain snf2, active compounds read low 0.952 | locus YPL051W, strain arl3, active compounds read low 1.03 | locus YPL078C, strain atp4, active compounds read low 0.949 | locus YPL106C, strain sse1, active compounds read low 0.99 | locus YPL240C, strain hsp82, active compounds read low 0.994 | locus YPL256C, strain CLN2, active compounds read low 1.02

Source: PubChem BioAssay AID1159580 (chemical genetic matrix, 2015)
